The source made the active and inactive calls. Unless noted, the rule behind the calls is not given here.

The subject of assay [1] is Wnt5a (protein binding on small-molecule microarray). Description: small molecules binding Wnt5a protein – biophysical, small-molecule microarray, 635/667 nm fluorescence, primary screen (AID 1142).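 Note: fluorescence read at 667 nm with signal to noise per printed feature.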 The settings on record: 635 nm fluorescence, higher = more signal.
A short description of assay [2]: ATP-based viability of Huh7 replicon cells – cell-based, CellTiter-Glo luminescence, basal, 48 h, cytotoxicity control for HCV replication inhibitor project, primary screen (AID 1143).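 Note: Huh7 hepatoma cells carrying a hepatitis C replication reporter with no stimulus; test concentration not given here.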 The settings on record: higher = more signal, called active from +8 up or from −8 down. (In general: In antiviral work, replicon cells carry a viral genome segment that copies itself.)

The nature of assay [3]: Pseudomonas biofilm growth suppression – PAO1 strain, BacTiter-Glo luminescence, LB-PBS, primary screen (AID 1144). The settings on record: P. aeruginosa PAO1 biofilm, 12 h, higher = more signal.
A short description of assay [4]: basal CRE-LacZ reporter activity in PC12 – cell-based, unstimulated, primary screen (AID 1145). The settings on record: no forskolin, luminescence, 4.5 h, higher = more signal, called active from +8 up or from −8 down.
Assay [5] in a line: forskolin-driven CRE-LacZ activity in PC12 – cell-based, CRE-LacZ reporter, forskolin-stimulated, primary screen (AID 1146).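 Note: PC12 cells with 6xCRE LacZ reporter stimulated by forskolin 10 µM; beta-galactosidase reporter signal reflecting CREB driven transcription.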 The note with it: luminescence, 4.5 h, higher = more signal, called active from +8 up or from −8 down.
Assay [6] has as its target Streptavidin (Streptomyces avidinii) (UniProt P22629). The assay is described as follows: compounds binding control protein streptavidin – biophysical, small-molecule microarray, 635/667 nm fluorescence, artefact control for SMM compound annotation, primary screen (AID 1147).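 Note: signal reflects streptavidin binding to arrayed compounds as a control protein.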 The settings on record: higher = more signal.
A short description of assay [7]: probe aInhba binding on compound microarray – biochemical, small-molecule microarray, 635/667 nm fluorescence, primary screen (AID 1148).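 Note: score merges 667nm spot fluorescence with signal-to-noise for antibody binding to printed compounds.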 The note with it: higher = more signal.
The target in assay [8] is Torsin-1A (Homo sapiens) (UniProt O14656). Description: TOR1A wild-type binding on microarray – cell lysate, small-molecule microarray, lysate, 635/667 nm, primary screen (AID 1149). The note with it: COS7 hTOR1A-WT lysate, 635 nm fluorescence, higher = more signal.
Torsin-1A (Homo sapiens), sequence (O14656 whole entry, looked up): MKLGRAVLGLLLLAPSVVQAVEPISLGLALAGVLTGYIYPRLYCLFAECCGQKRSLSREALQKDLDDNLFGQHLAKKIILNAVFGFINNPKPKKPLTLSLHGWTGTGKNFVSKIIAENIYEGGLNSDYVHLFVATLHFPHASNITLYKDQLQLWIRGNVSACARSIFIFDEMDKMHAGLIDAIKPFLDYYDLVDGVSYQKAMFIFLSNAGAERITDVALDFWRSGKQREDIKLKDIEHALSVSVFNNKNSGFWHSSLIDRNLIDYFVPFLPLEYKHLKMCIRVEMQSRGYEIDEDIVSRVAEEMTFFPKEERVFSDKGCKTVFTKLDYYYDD
For assay [9] the target is unchanged. The assay is described as follows: torsin A mutant lysate binding on microarrays – cell lysate, small-molecule microarray, COS7 lysate, 635/667 nm fluorescence, primary screen (AID 1150).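 Note: score pools 667 nm emission and signal to noise measuring lysate protein binding.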 The settings on record: COS7 hTOR1A mutant lysate, 635 nm fluorescence, higher = more signal.
Assay [10] has as its system Sonic hedgehog protein (Shh). Description: Sonic hedgehog microarray binding compounds – biochemical, small-molecule microarray, 635/667 nm fluorescence, primary screen (AID 1151).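 Note: Shh protein binding to compounds spotted on small-molecule microarray slides; score combines spot fluorescence intensity with signal-to-noise across triplicate slides.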 The settings on record: 635 nm fluorescence, higher = more signal.

Streptavidin (Streptomyces avidinii), sequence (P22629 whole entry, looked up): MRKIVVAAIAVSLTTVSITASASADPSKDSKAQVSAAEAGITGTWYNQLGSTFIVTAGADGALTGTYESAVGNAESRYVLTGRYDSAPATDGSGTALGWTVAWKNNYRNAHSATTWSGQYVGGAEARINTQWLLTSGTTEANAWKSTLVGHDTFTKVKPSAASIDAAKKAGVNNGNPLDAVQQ

Take `CN1C(=O)C2C=CC(C(O)C(c3ccccc3)c3ccccc3)N(Nc3ccccc3)C2C1=O` (stereo not given): the composite z-score in assay [1] was determined as 0.35; in assay [6], 1.49; in assay [7] it was 0.0857; in assay [8], 0.096; in [9] it was 0.585; in assay [10], 0.424. In addition, the z-score in [2] is -1.91 (inactive); in assay [3] it was -0.437 (inactive); in assay [4], -0.14 (inactive); in assay [5], 0.574 (inactive).
Regarding `CC(C)C(CO)N1C(=O)[C@@H]2[C@H]3C(=O)OCC=C[C@H]3OC23C=CCN(c2ccc4ccccc4c2)C(=O)[C@@H]13` (stereo not given in full), the composite z-score in [1] was -0.0522; in [6], -0.818; in assay [7] it was -0.179; in assay [8] it was -0.905; in assay [9] it was -2.07; in assay [10], -0.506. The z-score in assay [2] is -0.372 (inactive); in assay [3] it was 2.05 (inactive); in assay [4], 0.732 (inactive); in assay [5], 0.755 (inactive).
Regarding `C=CCN1C(=O)[C@]2(COC(c3ccc(OCCCO)cc3)=N2)Cc2ccccc21`, the composite z-score in [1] was 0.258; in assay [6], -0.554; in assay [7], 0.167; in [8] it was 0.689; in assay [9], 0.277; in assay [10], 0.169. Moreover, the z-score is -3.34 (inactive) in assay [2], -1.18 (inactive) in assay [3], 1.8 (inactive) in assay [4] and -1.3 (inactive) in assay [5].
Take `COc1ccc([Si](C)(C)[C@H]2[C@H](CCO)O[C@@]3(C(=O)N(Cc4ccccc4)c4ccc(N5C(=O)COc6ccccc65)cc43)[C@@H]2C)cc1`: the composite z-score in assay [1] was 0.19; in assay [6] it was 0.0375; in assay [7], 0.189; in [8] it was -0.503; in assay [9], 0.105; in assay [10], 1.92. Moreover, the z-score in [2] was -6.69 (inactive); in [3], -0.539 (inactive); in [4], -0.258 (inactive); in [5], -0.81 (inactive).
As to `COc1ccc([Si](C)(C)[C@H]2[C@H](CCO)O[C@@]3(C(=O)N(Cc4cccc(N5C(=O)c6cccc7cccc5c67)c4)c4ccccc43)[C@@H]2C)cc1`, the composite z-score in assay [1] was 0.346; in assay [6], 0.343; in assay [7] it was -0.176; in assay [8] it was -0.697; in assay [9], -0.318; in [10], 0.329. Also, the z-score was -6.95 (inactive) in [2], 0.0998 (inactive) in assay [3], -0.011 (inactive) in assay [4] and -1.37 (inactive) in assay [5].
On to `C[N+](C)(C)CCCC[C@@H]1NC(=O)[C@@H]2C[C@H](C(=O)NCCCCCCNC(=O)CS)[C@H](c3cccc(OCCO)c3)N2C1=O`, for which the composite z-score in assay [1] is -0.326; in assay [6], -1.12; in assay [7], -0.231; in [8], 0.23; in assay [9], 1.87; in assay [10], 1.54. In addition, the z-score in assay [2] was 0.214 (inactive); in [3], -0.555 (inactive); in assay [4], -0.671 (inactive); in assay [5], -0.29 (inactive).
On to `C=C(COC)C(=O)CC[C@@H](OC(=O)c1ccccc1-c1ccccc1C(=O)O)c1ccc(CO)o1`, for which the composite z-score was 1.24 in [1]; -0.517 in assay [6]; -0.188 in [7]; 1.67 in assay [8]; 0.404 in assay [9]; 1.91 in [10]. Also, the z-score in assay [2] is -7.58 (inactive); in assay [3], 0.164 (inactive); in [4], 8.29 (active); in [5] it was 5.1 (inactive).
For the compound `COCC1=C([C@H](O)CCc2ccccc2)[C@H](CO)[C@@H]2C(=O)N(Cc3ccccc3)C(=O)[C@@H]2C1`, the composite z-score was 0.0713 in assay [1]; -0.0218 in assay [6]; -0.0759 in assay [7]; -0.305 in assay [8]; 0.767 in [9]; 1.03 in [10]. Also, the z-score was -0.979 (inactive) in [2], -0.771 (inactive) in assay [3], 0.586 (inactive) in assay [4] and -0.0417 (inactive) in assay [5].
Consider `COC(=O)[C@@]1(Cc2ccc(OC)cc2)[C@H]2c3cc(C(=O)N4CCCC4)n(C[C@H](O)CO)c3C[C@H]2CN1C(=O)c1ccccc1`, for which the composite z-score in assay [1] was 0.0149; in assay [6], 0.528; in [7], 0.0082; in assay [8], -0.467; in assay [9], 0.354; in assay [10] it was -0.666. Moreover, the z-score in [2] was -0.132 (inactive); in [3] it was -0.389 (inactive); in assay [4], -0.365 (inactive); in assay [5], 0.294 (inactive).
Take `CCCC[C@H]1C[C@@H]1[C@@H]1N(P(=O)(c2ccccc2)c2ccccc2)[C@](CO)(c2ccccc2)CC12CC2`: the composite z-score in assay [1] is 0.326; in assay [6], 1.15; in [7], 0.0403; in assay [8], -0.57; in assay [9], 0.515; in [10] it was -1.36. Further, the z-score is -3.16 (inactive) in assay [2], 0.76 (inactive) in assay [3], -0.561 (inactive) in assay [4] and -1.24 (inactive) in [5].
Consider `NC(=O)NCC#Cc1ccc2c(c1)[C@]1(C(=O)N2)[C@H](C(=O)NC[C@H](O)c2ccccc2)[C@H]2C(=O)O[C@H](c3ccccc3)[C@H](c3ccccc3)N2[C@@H]1c1ccccc1OCCO`, for which the composite z-score is -0.0335 in [1]; -0.0692 in assay [6]; 0.0471 in assay [7]; -1.05 in assay [8]; 0.92 in assay [9]; 1.82 in assay [10]. Also, the z-score is -4.25 (inactive) in assay [2], -1.09 (inactive) in [3], -0.0246 (inactive) in assay [4] and -0.304 (inactive) in assay [5].
Turning to `O=C(NCc1ccccc1)[C@@H]1c2ccccc2C(=O)N(C2CCCCC2)[C@H]1c1ccc(CO)cc1`, the composite z-score in assay [1] is 0.191; in assay [6], -0.395; in assay [7] it was -0.352; in [8], 0.113; in [9], 1.11; in assay [10], 1.4. Besides, the z-score in assay [2] was -1.08 (inactive); in assay [3], 0.583 (inactive); in assay [4], 0.234 (inactive); in [5] it was 0.174 (inactive).
With `COc1cc(CO)cc(I)c1O[C@H]1C=C(C(=O)NCCO)C[C@@H](N(CCc2cccc(F)c2)C(=O)CCC2CCCC2)[C@@H]1O`, the composite z-score in assay [1] turned out to be 1.38; in assay [6], 0.628; in assay [7] it was 0.0872; in [8], 0.727; in assay [9], 1.26; in assay [10] it was 1.89. For the same compound, the z-score in [2] was -6.09 (inactive); in assay [3] it was -0.986 (inactive); in [4], 6.93 (inactive); in assay [5] it was -0.374 (inactive).

(Values after PubChem BioAssay.)
